{"source": "PubChem BioAssay AID602289", "about": "(National Center for Advancing Translational Sciences (NCATS), 2012)", "note": "Among all 2,400 compounds or so, about 40 (2%) were called active. Inconclusive results (about 1%) are left out.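 How the source made its calls: active means inhibition at or above 60%; inconclusive means inhibition from 0% up to below 60%; inactive means no inhibition observed.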 For the sample, actives were picked, then their nearest neighbours and some compounds at random."}
{"assay": "qHTS Assay for Small Molecule Inhibitors of Mitochondrial Division or Activators of Mitochondrial Fusion: Hit Validation in Malachite Green Assay;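 on inhibition: plate controls were DMSO wells with GTPase for no effect and protein-free buffer wells for full effect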", "conditions": "purified GTPase, malachite green phosphate release, A650; hits give high values", "from_the_text": "The budding yeast S. cerevisiae is a powerful system to study mitochondrial fusion. Unlike other organisms, yeast cells without functional mitochondrial DNA (mtDNA) can be propagated and studied as long as they maintain a mitochondrial compartment and are provided with a fermentable carbon source. When mitochondrial fusion is blocked in yeast, mitochondrial tubules rapidly fragment and division continues unopposed. Under conditions where fusion is compromised in mammalian cells, nearly identical changes in mitochondrial structure have been observed. Thus, these findings indicate that steady state mitochondrial structure in cells is a characteristic and specific indicator of fusion activity. Mounting evidence has pointed to a connection between mitochondrial dynamics and apoptosis in mammalian cells. These studies indicate that in mammalian cells mitochondrial dynamics are more integrated into cellular processes than in yeast cells and have evolved not only to distribute the organelle but also to aid in the regulation of cellular homeostasis. Mitochondrial fusion proteins attenuate apoptosis by inhibiting the release of cytochrome c from mitochondria, in part by controlling cristae structures. Thus, small molecules that inhibit mitochondrial fusion may promote apoptosis and potentially act as novel chemotherapeutics and stimulation of apoptosis has become an attractive target of anti-cancer therapies. To identify inhibitors of mitochondrial division, we exploit the growth phenotypes of mitochondrial fusion-defective mutants. The temperature sensitive fusion alleles, such as fzo1-1 and mgm1-5, cause mitochondrial membranes to fragment in cells under non-permissive conditions and cells lose mtDNA, and are unable to grow in the presence of non-fermentable carbon source glycerol. Inhibiting mitochondrial division rescues growth. The hits were tested by the assay provider in a malachite green assay. NIH Chemical Genomics Center [NCGC] NIH Molecular Libraries Probe Production Centers Network [MLPCN] MLPCN Grant: MH081279 Assay Submitter (PI): Jodi M. Nunnari\nMalachite Green Reagent Malachite Green carbinol base- Aldrich 229105 Ammonium molybdate - Sigma A7302 For 100 mL Malachite Green reagent in 1N HCl 16 mL conc. HCL + 32 mL H20 = 48 mL 4N HCl 34 mg malachite green base into 40 mL 1N HCl (10 mL 4N HCl + 30 mL H20) 1 g ammonium molybdate in 15 mL 4N HCl Mix Solutions together. Bring up to […] with H2O. Filter using a 0.2 um tissue culture filter unit (has plastic bottle attached) store at 4 masculine C. (Avoid Glassware/Plastics washed in detergent. Mix solutions in 50 mL conical vials.) For 20 uL reaction volume 1.0 uL Test Drug or DMSO: Added first to each well […]: 25 mM Hepes/Pipes pH 7.0 (H/P) 2.0 uL: 50 mM MgCl2 (final 5mM) 2.32 uL: 1 M NaCl (with contributing protein salt, Final = 150mM) 13.4 uL per reaction. Can be mixed in larger volume (Mini Master Mix) 1.6 uL: Protein 7.5 uM or Protein Freezing Buffer. (Final = 0.6uM) After Protein Added to mini Master Mix, 15ul Total Master Mix added to each well with drug. 4 uL: 500 uM GTP (Final = 100uM), Dilute with 25 mM H/P, store on ice. 20 uL Total Volume Make Master Mix: (Calculate desired reactions and add a few for multi-channel pipetting volume). Multiply the number of desired reactions by 13.4 uL for total Mini Master volume. Multiply the number of desired reactions by 1.6 uL for total Protein volume. Mix, and keep on ice until added to wells. Add 15 uL of Master Mix to each reaction well, incubate with drug for 10 min. For Positive (No Drug) controls add 15 uL Master Mix to wells with only 1 uL DMSO. Make PFB (Protein Freezing Buffer) (no Protein) Master Mix. Multiply the number of desired reactions by 13.4 uL for total Mini Master volume. Multiply the number of desired reactions by 1.6 uL for total PFB volume. Mix, and keep on ice until added to wells Add 10 uL of PFBMaster Mix to each Phosphate Standards well, and 15 uL to each negative control well with DMSO. […]"}
{"compound": "CN(C)c1cccc(NC(=O)c2ccco2)c1", "inhibition": "inactive"}
{"compound": "CCCCCn1c(SCCC(C)C)nc2c1c(=O)[nH]c(=O)n2C", "inhibition": "96.1% (active)"}
{"compound": "COc1cccc(C(=O)NC2CCN(C(=O)N3c4ccccc4Sc4ccccc43)CC2)c1", "inhibition": "inactive"}
{"compound": "O=C1C=C(/C=C/C2C=CC=CC2)C[C@@H](c2ccc(Cl)cc2)C1", "note": "(stereo partly drawn)", "inhibition": "inactive"}
{"compound": "O=C(Nc1ccc(N2CCOCC2)c(S(=O)(=O)Nc2ccccc2Cl)c1)c1ccccc1", "inhibition": "inactive"}
{"compound": "COc1cc2c(c(OC)c1OC)-c1c(cc3c(c1O)OCO3)C[C@@H](C)[C@@H](C)C2", "inhibition": "inactive"}
{"compound": "Clc1ccc(-c2nnc3sc(Cc4cccs4)nn23)cc1", "inhibition": "inactive"}
{"compound": "c1ccc(NCc2nc3ccccc3n2CCOc2ccccc2)cc1", "inhibition": "inactive"}
{"compound": "COCCCNc1nc2ccccc2nc1NS(=O)(=O)c1cccc(Cl)c1", "inhibition": "inactive"}
{"compound": "CC(C)COc1ccc(S(=O)(=O)NNC(=O)c2cc3ccccc3o2)cc1", "inhibition": "inactive"}
{"compound": "COc1cccc(COc2ccc3c(C)cc(=O)oc3c2)c1", "inhibition": "inactive"}
{"compound": "CCNC(=O)C(=O)N/N=C/c1cc([N+](=O)[O-])ccc1O", "inhibition": "78.8% (active)"}
{"compound": "CC(C)n1c(C(=O)OCC(=O)NCc2ccc3c(c2)OCO3)cc2sccc21", "inhibition": "inactive"}
{"compound": "Cn1c(=O)c2c(nc(Oc3ccccc3Cl)n2C)n(C)c1=O", "inhibition": "inactive"}
{"compound": "COc1ccccc1/C=C/C(=O)c1ccc(NC(C)=O)cc1", "inhibition": "inactive"}
{"compound": "CCCCn1c(N2CCC(Cc3ccccc3)CC2)nc2c1c(=O)[nH]c(=O)n2C", "inhibition": "inactive"}
{"compound": "O=S(=O)(Nc1cccc2c1CCCC2)c1ccc(Cl)cc1", "inhibition": "inactive"}
{"compound": "O=C(c1cn(-c2ccccc2)nc1-c1cccs1)N1CCN(c2ccccn2)CC1", "inhibition": "inactive"}
{"compound": "CCCCNC(=O)N1CCN(C(c2ccccc2)c2ccccc2)CC1", "inhibition": "inactive"}
{"compound": "CCOC(=O)c1c(C)[nH]c(C)c1C(=O)COC(=O)/C=C/c1ccc(Cl)cc1", "inhibition": "inactive"}
{"compound": "COc1ccccc1NC(=O)N(Cc1ccccc1)c1ccccn1", "inhibition": "inactive"}
{"compound": "CCc1ccccc1NC(=O)/C(C#N)=C/c1ccc(Sc2ccccc2)o1", "inhibition": "inactive"}
{"compound": "Cc1cc2nc3s/c(=C/c4ccc(-c5ccccc5C(=O)O)o4)c(=O)n3c2cc1C", "inhibition": "66.8% (active)"}
{"compound": "COc1ccc(C(=O)Nc2nc(-c3cccs3)cs2)cc1", "inhibition": "inactive"}
